Here are results for one sequence from paper PMC7862700, “An all-to-all approach to the identification of sequence-specific readers for epigenetic DNA modifications on cytosine”.

Common to all, as to experiment: DAPPL (digital affinity profiling via proximity ligation, sequencing); 10 mM Tris-HCl pH 7.5, 50 mM NaCl, 1 mM DTT, 4% glycerol, room temperature, 30 min; GST-TFs on glutathione beads, 16-mer random dsDNA library, 0.1% formaldehyde crosslink after washing; high values mean tight binding
One assay has as its target T1, FEV (Homo sapiens, UniProt Q99581 1-238).
T1 sequence: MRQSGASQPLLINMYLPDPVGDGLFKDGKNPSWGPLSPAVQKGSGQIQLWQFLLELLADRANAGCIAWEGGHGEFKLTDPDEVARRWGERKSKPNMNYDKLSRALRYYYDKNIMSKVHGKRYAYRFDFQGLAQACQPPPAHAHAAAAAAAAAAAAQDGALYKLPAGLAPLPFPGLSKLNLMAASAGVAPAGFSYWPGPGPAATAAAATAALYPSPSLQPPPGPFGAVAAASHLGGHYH
To be noted: protein: recombinant; tags: N-terminal GST; dsDNA, one strand shown. An outline of the steps: (§1)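 Binding signal is each hexamer's read frequency for a factor divided by its frequency in the tag-only sample. The factors were GST-fused human transcription factors from yeast, captured on glutathione beads, DNA-barcoded and pooled with that sample. Pools were incubated with 200 nmole of a random double-stranded 16-mer DNA library in Tris/NaCl/DTT/glycerol buffer at room temperature for 30 min, then washed, crosslinked with 0.1% formaldehyde, proximity-ligated with BsaI/T4 ligase (1 h, 37 °C), PCR-amplified and sequenced on an Illumina NextSeq500.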

Another assay addresses ETV5 (Homo sapiens, UniProt P41161 1-510). The conditions noted are these: protein: recombinant; tags: N-terminal GST; dsDNA, one strand shown. In short, it runs like this: as §1
Another assay has as its target HSF1 (Homo sapiens, UniProt Q00613 1-529). The conditions noted are these: protein: recombinant; tags: N-terminal GST; chain copies: 3; dsDNA, one strand shown. In short, it runs like this:
as §1

Another assay deals with T2, SPIC (Homo sapiens, UniProt Q8N5J4 1-248).
T2 sequence: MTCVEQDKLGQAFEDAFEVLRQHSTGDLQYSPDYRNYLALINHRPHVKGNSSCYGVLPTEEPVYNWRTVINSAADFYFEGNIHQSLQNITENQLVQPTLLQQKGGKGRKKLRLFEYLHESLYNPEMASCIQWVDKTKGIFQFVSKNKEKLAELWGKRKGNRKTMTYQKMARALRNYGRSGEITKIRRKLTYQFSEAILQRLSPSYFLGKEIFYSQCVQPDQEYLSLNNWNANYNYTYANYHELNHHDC
The conditions noted are these: protein: recombinant; tags: N-terminal GST; dsDNA, one strand shown. An outline of the steps:
as §1

A further assay deals with ELF4 (Homo sapiens, UniProt Q99607 1-663). The conditions noted are these: protein: recombinant; tags: N-terminal GST; dsDNA, one strand shown. In short, it runs like this:
as §1

In the next assay the target is T3, ELK4 (Homo sapiens, UniProt P28324-2 1-405).
T3 sequence: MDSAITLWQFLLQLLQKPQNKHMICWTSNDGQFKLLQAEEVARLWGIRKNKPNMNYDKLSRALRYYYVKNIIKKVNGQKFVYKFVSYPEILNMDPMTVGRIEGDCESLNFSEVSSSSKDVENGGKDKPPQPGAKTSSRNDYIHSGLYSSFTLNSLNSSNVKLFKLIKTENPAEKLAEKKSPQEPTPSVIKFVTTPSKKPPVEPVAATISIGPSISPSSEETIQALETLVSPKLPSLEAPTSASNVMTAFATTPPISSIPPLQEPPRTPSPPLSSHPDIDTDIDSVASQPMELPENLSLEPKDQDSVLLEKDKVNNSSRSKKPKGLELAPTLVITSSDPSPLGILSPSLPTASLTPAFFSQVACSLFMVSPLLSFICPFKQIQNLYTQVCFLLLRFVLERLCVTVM
To be noted: protein: recombinant; tags: N-terminal GST; dsDNA, one strand shown. In short, it runs like this: as §1

The target of the next assay is T4, ETV2 (Homo sapiens, UniProt O00321 1-342).
T4 sequence: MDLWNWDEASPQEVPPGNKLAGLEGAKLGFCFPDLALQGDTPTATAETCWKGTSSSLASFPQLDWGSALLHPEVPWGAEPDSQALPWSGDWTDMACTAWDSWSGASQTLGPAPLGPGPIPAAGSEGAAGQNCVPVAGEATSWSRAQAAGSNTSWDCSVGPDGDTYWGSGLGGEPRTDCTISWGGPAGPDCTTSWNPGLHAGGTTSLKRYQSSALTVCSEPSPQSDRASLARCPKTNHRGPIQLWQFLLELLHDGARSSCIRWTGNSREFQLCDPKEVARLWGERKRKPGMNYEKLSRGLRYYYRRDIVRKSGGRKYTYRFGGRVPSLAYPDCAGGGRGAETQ
To be noted: protein: recombinant; tags: N-terminal GST; dsDNA, one strand shown. An outline of the steps: as §1

Another assay has as its target T5, ELF3 (Homo sapiens, UniProt P78545 1-371).
T5 sequence: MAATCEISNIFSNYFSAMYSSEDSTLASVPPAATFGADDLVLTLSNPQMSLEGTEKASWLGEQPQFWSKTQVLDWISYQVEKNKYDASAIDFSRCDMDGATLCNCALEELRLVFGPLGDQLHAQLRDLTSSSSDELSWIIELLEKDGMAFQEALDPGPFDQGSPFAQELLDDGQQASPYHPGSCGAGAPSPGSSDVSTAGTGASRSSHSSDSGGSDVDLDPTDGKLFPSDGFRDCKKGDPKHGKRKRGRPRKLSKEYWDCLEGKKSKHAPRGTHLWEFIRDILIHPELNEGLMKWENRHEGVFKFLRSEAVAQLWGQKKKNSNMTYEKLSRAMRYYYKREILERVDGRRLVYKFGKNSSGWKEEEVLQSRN
The conditions noted are these: protein: recombinant; tags: N-terminal GST; dsDNA, one strand shown. In short, it runs like this:
as §1

The next assay addresses CRX (Homo sapiens, UniProt O43186 1-299). To be noted: protein: recombinant; tags: N-terminal GST; dsDNA, one strand shown. In short, it runs like this:
as §1

The target in the next assay is ETV1 (Homo sapiens, UniProt P50549 1-477). The conditions noted are these: protein: recombinant; tags: N-terminal GST; dsDNA, one strand shown. In short, it runs like this:
as §1

A further assay concerns the target T6, ERF (Homo sapiens, UniProt P50548 1-548).
T6 sequence: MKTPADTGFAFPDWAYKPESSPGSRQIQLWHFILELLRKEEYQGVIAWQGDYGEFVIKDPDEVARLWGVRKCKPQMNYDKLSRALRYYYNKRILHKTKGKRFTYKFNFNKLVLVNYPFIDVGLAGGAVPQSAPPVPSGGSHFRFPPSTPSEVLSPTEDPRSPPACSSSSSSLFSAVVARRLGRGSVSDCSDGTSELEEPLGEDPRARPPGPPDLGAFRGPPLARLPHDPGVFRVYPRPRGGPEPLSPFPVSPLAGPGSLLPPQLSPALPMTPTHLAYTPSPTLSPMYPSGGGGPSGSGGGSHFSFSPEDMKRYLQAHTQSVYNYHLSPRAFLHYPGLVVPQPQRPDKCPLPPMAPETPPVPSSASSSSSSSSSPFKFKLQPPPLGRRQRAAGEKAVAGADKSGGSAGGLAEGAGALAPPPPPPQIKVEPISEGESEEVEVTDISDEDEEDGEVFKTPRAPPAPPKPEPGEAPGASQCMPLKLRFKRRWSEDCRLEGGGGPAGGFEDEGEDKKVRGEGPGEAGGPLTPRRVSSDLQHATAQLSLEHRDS
To be noted: protein: recombinant; tags: N-terminal GST; dsDNA, one strand shown. In short, it runs like this:
as §1

The next assay concerns the target T7, ETV3L (Homo sapiens, UniProt Q6ZN32 1-361).
T7 sequence: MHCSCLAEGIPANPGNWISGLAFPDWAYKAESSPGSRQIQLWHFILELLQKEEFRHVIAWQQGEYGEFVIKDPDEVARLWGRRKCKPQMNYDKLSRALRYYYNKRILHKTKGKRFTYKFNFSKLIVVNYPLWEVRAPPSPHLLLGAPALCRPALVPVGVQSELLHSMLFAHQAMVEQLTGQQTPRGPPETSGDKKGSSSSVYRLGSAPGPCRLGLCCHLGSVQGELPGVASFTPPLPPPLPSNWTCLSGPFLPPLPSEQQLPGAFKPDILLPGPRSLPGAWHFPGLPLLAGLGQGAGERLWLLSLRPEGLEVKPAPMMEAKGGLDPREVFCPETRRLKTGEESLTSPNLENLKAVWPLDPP
The conditions noted are these: protein: recombinant; tags: N-terminal GST; dsDNA, one strand shown. In short, it runs like this: as §1

For the next assay, the target named is T8, ETS2 (Homo sapiens, UniProt P15036 1-469).
T8 sequence: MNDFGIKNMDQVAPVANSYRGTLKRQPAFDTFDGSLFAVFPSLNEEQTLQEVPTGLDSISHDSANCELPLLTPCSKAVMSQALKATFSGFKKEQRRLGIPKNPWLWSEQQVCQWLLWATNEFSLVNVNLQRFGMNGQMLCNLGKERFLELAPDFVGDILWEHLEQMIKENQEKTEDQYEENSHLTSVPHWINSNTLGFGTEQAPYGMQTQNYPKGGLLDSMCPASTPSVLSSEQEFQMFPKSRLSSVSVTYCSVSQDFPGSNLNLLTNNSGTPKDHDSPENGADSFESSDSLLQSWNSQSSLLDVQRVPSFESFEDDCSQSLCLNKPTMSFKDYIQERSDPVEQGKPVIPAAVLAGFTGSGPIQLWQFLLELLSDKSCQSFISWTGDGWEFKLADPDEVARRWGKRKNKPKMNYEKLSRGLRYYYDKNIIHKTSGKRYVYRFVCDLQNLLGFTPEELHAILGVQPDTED
To be noted: protein: recombinant; tags: N-terminal GST; dsDNA, one strand shown. An outline of the steps:
as §1

The target in the next assay is T9, SPDEF (Homo sapiens, UniProt O95238 1-335).
T9 sequence: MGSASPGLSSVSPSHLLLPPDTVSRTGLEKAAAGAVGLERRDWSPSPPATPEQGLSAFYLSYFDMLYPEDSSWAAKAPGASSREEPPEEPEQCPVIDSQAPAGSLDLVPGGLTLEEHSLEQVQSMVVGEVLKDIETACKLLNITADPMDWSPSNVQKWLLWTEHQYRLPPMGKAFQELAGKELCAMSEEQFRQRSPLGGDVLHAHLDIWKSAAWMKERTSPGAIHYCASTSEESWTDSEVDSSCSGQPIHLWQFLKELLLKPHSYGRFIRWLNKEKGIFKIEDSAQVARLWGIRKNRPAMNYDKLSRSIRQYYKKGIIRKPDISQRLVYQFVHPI
The conditions noted are these: protein: recombinant; tags: N-terminal GST; dsDNA, one strand shown. In short, it runs like this: as §1

The target of another assay is T10, ETV7 (Homo sapiens, UniProt Q9Y603 1-341).
T10 sequence: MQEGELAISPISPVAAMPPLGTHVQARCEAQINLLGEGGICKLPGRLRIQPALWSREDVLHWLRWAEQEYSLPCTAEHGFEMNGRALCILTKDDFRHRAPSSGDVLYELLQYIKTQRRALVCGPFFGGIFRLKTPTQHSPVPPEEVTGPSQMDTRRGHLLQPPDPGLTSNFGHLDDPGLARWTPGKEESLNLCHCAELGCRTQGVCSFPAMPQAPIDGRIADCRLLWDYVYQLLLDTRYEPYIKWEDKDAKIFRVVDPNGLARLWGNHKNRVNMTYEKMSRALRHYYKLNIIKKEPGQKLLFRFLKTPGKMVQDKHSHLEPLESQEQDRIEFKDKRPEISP
To be noted: protein: recombinant; tags: N-terminal GST; dsDNA, one strand shown. In short, it runs like this: as §1

A further assay addresses T11, ELF5 (Homo sapiens, UniProt Q9UKW6-2 1-255).
T11 sequence: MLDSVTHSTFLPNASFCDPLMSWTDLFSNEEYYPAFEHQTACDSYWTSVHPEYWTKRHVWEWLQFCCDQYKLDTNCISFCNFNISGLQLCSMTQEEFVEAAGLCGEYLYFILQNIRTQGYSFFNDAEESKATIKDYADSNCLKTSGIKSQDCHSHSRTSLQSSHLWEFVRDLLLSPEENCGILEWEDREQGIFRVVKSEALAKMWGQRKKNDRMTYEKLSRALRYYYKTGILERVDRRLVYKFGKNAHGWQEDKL
To be noted: protein: recombinant; tags: N-terminal GST; dsDNA, one strand shown. In short, it runs like this: as §1

The next assay has as its target T12, ETV3 (Homo sapiens, UniProt P41162-2 1-143).
T12 sequence: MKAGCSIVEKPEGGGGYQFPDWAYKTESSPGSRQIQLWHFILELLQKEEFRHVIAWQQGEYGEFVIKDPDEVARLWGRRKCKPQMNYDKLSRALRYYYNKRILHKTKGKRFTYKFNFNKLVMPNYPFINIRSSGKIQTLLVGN
The conditions noted are these: protein: recombinant; tags: N-terminal GST; dsDNA, one strand shown. In short, it runs like this: as §1

The next assay addresses ETV6 (Homo sapiens, UniProt P41212 1-452). The conditions noted are these: protein: recombinant; tags: N-terminal GST; dsDNA, one strand shown. An outline of the steps: as §1

Sequence of CRX (O43186 whole entry): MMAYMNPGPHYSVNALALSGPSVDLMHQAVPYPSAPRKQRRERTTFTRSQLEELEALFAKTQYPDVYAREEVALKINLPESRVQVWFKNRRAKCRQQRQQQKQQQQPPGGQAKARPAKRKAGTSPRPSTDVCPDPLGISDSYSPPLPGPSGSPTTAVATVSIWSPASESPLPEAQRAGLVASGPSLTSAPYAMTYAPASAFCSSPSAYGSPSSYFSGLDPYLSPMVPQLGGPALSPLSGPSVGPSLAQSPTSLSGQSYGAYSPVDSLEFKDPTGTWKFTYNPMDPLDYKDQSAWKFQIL
Sequence of ETV5 (P41161 whole entry): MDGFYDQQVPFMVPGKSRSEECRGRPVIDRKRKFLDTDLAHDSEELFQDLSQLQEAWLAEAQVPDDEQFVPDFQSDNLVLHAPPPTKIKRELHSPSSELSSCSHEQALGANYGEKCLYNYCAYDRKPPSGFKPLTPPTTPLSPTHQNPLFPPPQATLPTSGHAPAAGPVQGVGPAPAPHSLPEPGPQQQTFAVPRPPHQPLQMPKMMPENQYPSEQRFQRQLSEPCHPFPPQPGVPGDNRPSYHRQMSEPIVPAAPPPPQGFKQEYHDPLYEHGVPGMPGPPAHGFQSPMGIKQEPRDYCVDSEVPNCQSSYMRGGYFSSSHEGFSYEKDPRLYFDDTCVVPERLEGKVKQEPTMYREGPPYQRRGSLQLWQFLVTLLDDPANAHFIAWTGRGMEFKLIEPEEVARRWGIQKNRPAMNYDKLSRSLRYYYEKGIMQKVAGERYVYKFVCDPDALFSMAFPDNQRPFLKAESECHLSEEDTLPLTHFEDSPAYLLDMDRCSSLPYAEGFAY
Sequence of ETV6 (P41212 whole entry): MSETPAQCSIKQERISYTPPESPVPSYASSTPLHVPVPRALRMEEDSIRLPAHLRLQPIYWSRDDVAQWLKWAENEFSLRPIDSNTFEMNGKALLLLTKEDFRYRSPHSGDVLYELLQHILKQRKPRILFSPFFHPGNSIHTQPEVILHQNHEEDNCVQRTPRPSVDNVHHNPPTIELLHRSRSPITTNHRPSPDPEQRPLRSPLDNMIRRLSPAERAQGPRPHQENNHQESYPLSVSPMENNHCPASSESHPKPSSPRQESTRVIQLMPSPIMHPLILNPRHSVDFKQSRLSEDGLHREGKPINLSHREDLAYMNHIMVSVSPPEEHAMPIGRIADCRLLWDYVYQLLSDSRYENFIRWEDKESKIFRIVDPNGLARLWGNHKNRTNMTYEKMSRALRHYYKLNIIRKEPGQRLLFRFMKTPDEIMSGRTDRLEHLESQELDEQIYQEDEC
Sequence of HSF1 (Q00613 whole entry): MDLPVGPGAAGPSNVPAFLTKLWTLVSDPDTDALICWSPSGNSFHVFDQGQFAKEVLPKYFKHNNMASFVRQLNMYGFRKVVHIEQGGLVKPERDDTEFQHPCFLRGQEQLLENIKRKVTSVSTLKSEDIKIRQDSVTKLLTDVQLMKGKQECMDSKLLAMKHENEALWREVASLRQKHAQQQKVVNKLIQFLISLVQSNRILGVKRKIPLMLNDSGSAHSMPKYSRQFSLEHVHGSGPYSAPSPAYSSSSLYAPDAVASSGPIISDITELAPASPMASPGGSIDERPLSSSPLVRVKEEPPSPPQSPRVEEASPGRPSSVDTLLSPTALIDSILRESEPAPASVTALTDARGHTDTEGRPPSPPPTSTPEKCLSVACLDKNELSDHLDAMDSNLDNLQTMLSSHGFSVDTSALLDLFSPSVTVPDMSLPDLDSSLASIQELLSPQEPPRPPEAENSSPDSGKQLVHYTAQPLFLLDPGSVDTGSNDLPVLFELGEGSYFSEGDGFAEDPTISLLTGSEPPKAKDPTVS
Sequence of ETV1 (P50549 whole entry): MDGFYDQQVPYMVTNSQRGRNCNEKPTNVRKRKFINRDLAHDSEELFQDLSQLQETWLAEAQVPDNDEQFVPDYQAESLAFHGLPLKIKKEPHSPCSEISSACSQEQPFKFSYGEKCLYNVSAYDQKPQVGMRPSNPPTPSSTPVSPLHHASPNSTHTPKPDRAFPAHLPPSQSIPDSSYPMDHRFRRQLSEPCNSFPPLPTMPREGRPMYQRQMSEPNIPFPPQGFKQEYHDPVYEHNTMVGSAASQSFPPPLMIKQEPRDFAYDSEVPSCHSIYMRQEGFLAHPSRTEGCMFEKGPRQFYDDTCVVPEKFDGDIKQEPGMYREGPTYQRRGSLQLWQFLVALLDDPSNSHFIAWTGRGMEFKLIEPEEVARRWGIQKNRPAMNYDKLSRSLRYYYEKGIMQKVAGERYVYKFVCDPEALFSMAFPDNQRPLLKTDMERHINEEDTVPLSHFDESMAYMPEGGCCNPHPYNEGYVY
Sequence of ELF4 (Q99607 whole entry): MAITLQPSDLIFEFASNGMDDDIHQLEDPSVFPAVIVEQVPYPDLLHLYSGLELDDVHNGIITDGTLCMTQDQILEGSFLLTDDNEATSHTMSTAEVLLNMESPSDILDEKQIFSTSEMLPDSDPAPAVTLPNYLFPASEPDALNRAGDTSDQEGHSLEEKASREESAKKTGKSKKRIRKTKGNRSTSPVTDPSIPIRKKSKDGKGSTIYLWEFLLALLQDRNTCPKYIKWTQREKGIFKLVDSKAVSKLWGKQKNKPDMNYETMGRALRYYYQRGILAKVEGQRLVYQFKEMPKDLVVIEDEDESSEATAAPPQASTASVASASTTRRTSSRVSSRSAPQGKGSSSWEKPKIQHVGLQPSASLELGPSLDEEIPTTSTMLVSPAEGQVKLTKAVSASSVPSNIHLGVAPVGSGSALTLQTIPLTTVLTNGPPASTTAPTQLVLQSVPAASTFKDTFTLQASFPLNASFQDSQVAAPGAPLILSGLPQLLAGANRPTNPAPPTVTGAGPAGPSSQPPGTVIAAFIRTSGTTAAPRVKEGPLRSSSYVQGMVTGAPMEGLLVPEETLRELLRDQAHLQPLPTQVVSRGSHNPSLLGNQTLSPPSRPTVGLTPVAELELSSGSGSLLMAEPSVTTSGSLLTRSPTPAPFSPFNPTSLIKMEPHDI

For ATTCGA, the binding signal is 1.27 fold enrichment (6-mer frequency, TF over GST control) with FEV; 1.28 fold enrichment (6-mer frequency, TF over GST control) with ETV5; 2.51 fold enrichment (6-mer frequency, TF over GST control) in the assay with HSF1; 1.41 fold enrichment (6-mer frequency, TF over GST control) in the assay with SPIC; 1.38 fold enrichment (6-mer frequency, TF over GST control) in the assay with ELF4; 1.2 fold enrichment (6-mer frequency, TF over GST control) in the assay with ELK4. For the same sequence, the binding signal with ETV2 was 1.37 fold enrichment (6-mer frequency, TF over GST control); in the assay with ELF3, 1.55 fold enrichment (6-mer frequency, TF over GST control); with CRX, 1.63 fold enrichment (6-mer frequency, TF over GST control); with ETV1, 1.3 fold enrichment (6-mer frequency, TF over GST control); with ERF, 1.29 fold enrichment (6-mer frequency, TF over GST control); with ETV3L it was 1.47 fold enrichment (6-mer frequency, TF over GST control). Moreover, the binding signal with ETS2 is 1.31 fold enrichment (6-mer frequency, TF over GST control); with SPDEF, 1.28 fold enrichment (6-mer frequency, TF over GST control); with ETV7, 1.28 fold enrichment (6-mer frequency, TF over GST control); in the assay with ELF5, 1.24 fold enrichment (6-mer frequency, TF over GST control); in the assay with ETV3, 1.22 fold enrichment (6-mer frequency, TF over GST control); with ETV6 it was 1.23 fold enrichment (6-mer frequency, TF over GST control).
